PubChem BioAssay (NCATS)
Values joined by “and” are separate entries in the source; they are usually repeats but may differ in a detail not shown here. Identical values can stand only once. Results filed as inconclusive are left out. A call without a number means that no potency is given here. Active and inactive are the calls of the source. Unless noted, calls come from the whole dose curve; as a rule, active = well fitted curve in the direction sought with a large enough effect; inconclusive = small, poorly fitted or top-dose-only effect, or another doubt; inactive = no such curve, though single readings can be large; an effect the other way counts as inactive or inconclusive.

Legend:
[1] = qHTS Assay for Lipid Storage Modulators (AID 1519; calls by dose curve); settings: Drosophila S3 cells, BODIPY lipid droplet/cell ratio, laser cytometry, cells loaded with oleic acid
In short: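 Cells seeded at 5,000 per well were treated with compounds over a concentration series and loaded with oleic acid (400 uM, as added). Lipid droplet fluorescence (488 nm excitation, 500-530 nm channel) was read by laser-scanning cytometry and normalized to 20 uM Triacsin C.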

[2] = Cell Viability - LYMP2-022 (AID 987); note: nearly all actives have a fitted effect of over 55% in size; note: potency is the fitted concentration of half-maximal effect
In short: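 In this qHTS cytotoxicity screen, compound titrations were incubated 24 hr at 37 C with human lymphoblastoid cells in complete medium. Luciferase-based ATP luminescence provided the viability signal.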

[3] = Cell Viability - LYMP2-024 (AID 988); note: nearly all actives have a fitted effect of over 60% in size; note: potency is the fitted concentration of half-maximal effect
In short: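 Cells at 2500 per well received compound for 24 hr after a 5 hr settling period. Viability was scored by CellTiter-Glo luminescence, with AC50 from Hill fits.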

[4] = Cell Viability - LYMP1-002 - Assay at 40 hr (AID 994); note: nearly all actives have a fitted effect of over 60% in size; note: potency is the fitted concentration of half-maximal effect
In short: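 Concentration-dependent ATP loss after 40 hr treatment at 37 C defined toxicity; AC50 values were obtained by fitting the standard Hill equation.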

[5] = Cell Viability - LYMP2-010 (AID 981);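 note: cells exposed to compound for 24 hours at 37 °C; nearly all actives have a fitted effect of over 55% in size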; note: potency is the fitted concentration of half-maximal effect
In short: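 This 24 hr viability screen uses LYMP2-010 lymphoblastoid cells, quantifies ATP via luciferase luminescence, and derives AC50 from Hill fits of qHTS concentration-response data.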

[6] = Cell Viability - LYMP2-012 (AID 982);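 note: cellular ATP by luciferase luminescence where a drop means cytotoxicity; cells exposed to compound for one day before reading; nearly all actives have a fitted effect of over 55% in size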
[7] = Cell Viability - LYMP2-014 (AID 983);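 note: cells exposed to compound for 24 h at 37 °C; nearly all actives have a fitted effect of over 50% in size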
In short: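 Quantitative HTS in lymphoblastoid cells: 24 hr compound exposure, then CellTiter-Glo ATP luminescence. Positive control was tetraoctylammonium bromide, 6.4pM to 92 uM.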

[8] = Cell Viability - LYMP2-018 (AID 985); note: nearly all actives have a fitted effect of over 50% in size
In short: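 In this qHTS viability assay, cells are treated for 24 hr and cellular ATP is quantified by luciferase-based luminescence, with tetraoctylammonium bromide as positive control.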

[9] = Cell Viability - LYMP2-020 (AID 986);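 note: cells exposed to compound for 24 h at 37 °C; nearly all actives have a fitted effect of over 55% in size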
In short: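 Cells at 2500 per well receive a 24 hr compound exposure at 37 C. Viability is measured as ATP-dependent luciferase luminescence, with AC50 modeled from qHTS concentration-response curves.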

[10] = Cell Viability - LYMP2-026 (AID 989);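 note: cells exposed to compound for 24 h at 37 °C; nearly all actives have a fitted effect of over 50% in size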
In short: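 Acute toxicity screen in complete culture medium, with 24 hr compound exposure at 37 C. Viability read as cellular ATP via luciferase reaction, with tetraoctylammonium bromide (6.4pM to 92 uM) as positive control.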

[11] = target: Alpha-galactosidase A (Homo sapiens) (UniProt P06280); test: Counterscreen for Glucocerebrosidase Inhibitors: qHTS Assay for Human alpha-Galactosidase at pH 4.5 (AID 992)
Sequence of Alpha-galactosidase A (Homo sapiens) (P06280 whole entry, looked up): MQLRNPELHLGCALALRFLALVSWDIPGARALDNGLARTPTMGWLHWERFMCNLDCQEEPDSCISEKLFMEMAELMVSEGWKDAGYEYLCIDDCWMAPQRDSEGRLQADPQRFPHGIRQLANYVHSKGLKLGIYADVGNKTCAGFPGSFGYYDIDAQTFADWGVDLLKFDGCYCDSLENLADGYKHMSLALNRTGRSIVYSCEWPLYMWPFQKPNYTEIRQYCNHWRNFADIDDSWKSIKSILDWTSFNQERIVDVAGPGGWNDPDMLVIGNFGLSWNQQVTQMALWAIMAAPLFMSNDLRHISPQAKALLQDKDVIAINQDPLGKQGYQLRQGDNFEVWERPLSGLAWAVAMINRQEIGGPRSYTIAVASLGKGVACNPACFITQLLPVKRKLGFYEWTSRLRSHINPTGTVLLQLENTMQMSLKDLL
In short: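 Citrate buffer pH 4.5, Tween-20 0.005%. Enzyme 2 nM, substrate 80 uM, 20 min RT. Stop pH 10. Fluorescence Ex 365/Em 440. AC50 by Hill fit.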

[12] = target: alpha-glucosidase (Oryza sativa, rice) (UniProt Q653V4); test: Counterscreen for Glucocerebrosidase Inhibitors: qHTS Assay for Rice alpha-Glucosidase at pH 5.0 (AID 997)
In short: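 Endpoint fluorogenic assay at pH 5.0: compounds (0.7 nM to 77 uM) titrated against 4 nM rice enzyme and 400 uM 4-MU-alpha-glucoside for 20 min at room temperature; NaOH/glycine stop, read ex 365/em 440 nm, Hill-fitted AC50.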

[13] = target: DNA repair nuclease/redox regulator APEX1 (Homo sapiens) (UniProt P27695); test: qHTS Validation Assay for Inhibitors of the Human Apurinic/apyrimidinic Endonuclease 1 (APE1) (AID 1705;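 note: TAMRA fluorescence gain over two minutes as APE1 cuts a quenched THF abasic duplex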)
Sequence of DNA repair nuclease/redox regulator APEX1 (Homo sapiens) (P27695 whole entry, looked up): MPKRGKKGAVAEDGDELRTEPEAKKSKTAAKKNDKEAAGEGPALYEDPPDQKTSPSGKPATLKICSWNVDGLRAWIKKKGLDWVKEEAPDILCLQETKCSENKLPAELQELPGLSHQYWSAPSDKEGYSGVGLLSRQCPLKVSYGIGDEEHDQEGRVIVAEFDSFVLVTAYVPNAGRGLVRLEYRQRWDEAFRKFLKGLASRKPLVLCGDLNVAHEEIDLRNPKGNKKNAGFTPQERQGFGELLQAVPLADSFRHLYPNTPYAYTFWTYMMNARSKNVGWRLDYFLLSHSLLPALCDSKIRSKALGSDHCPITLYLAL
In short: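 qHTS, 1536-well. APE1 + cpd 15 min RT → 50 nM TAMRA/BHQ-2 THF-abasic dsDNA substrate → kinetic fluorescence, 3 reads/60 s; delta(read3−read1) = reaction progress. No-enzyme buffer = negative control.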

[14] = Counterscreen for APE1 Inhibitors: Fluorescent Dye Displacement Validation Assay (AID 1707)
In short: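 Signal: ThO fluorescence (ex 480 nm/em 540 nm) on binding 50 nM dsDNA; displacement by test compound reduces it. Conditions: 250 nM dye, 50 mM Tris-HCl pH7.5, 2 mM MgCl2, 50mM NaCl, 0.01% Tween-20.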

[15] = target: Endonuclease 4 (Escherichia coli (strain K12)) (UniProt P0A6C1); test: Counterscreen for APE1 Inhibitors: qHTS Validation Assay for Inhibitors of Endonuclease IV (AID 1708)
In short: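 The reaction buffer contained 50 mM Tris-HCl pH 7.5, 50 mM NaCl, 2 mM MgCl2, 1 mM DTT and 0.01% Tween-20. Incision of a 50 nM fluorophore/quencher THF substrate by 2 nM enzyme was measured kinetically.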

[16] = qHTS for differential inhibitors of proliferation of Plasmodium falciparum line 7G8 (AID 1815);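 note: parasite growth measured after three days of incubation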; note: potency is the fitted concentration of half-maximal effect
[17] = qHTS for differential inhibitors of proliferation of Plasmodium falciparum line 3D7 (AID 1876);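 note: parasite growth measured after three days of culture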
[18] = measured here: cell count channel max response
[19] = measured here: lipid channel max response

## O=C(O)c1cccnc1
[1]; at 25.7 µM (top of the series)
  activity change, negative = inhibition: -4.1% (inactive)
[1]; at 57.5 µM (top of the series)
  activity change, negative = inhibition: 5.73% (inactive)
[1]; [18]
  max response: -11.4% and 15.3%
[1]; [19]
  max response: -16.2% and 21.7%

## COc1ccc2cc3[n+](cc2c1OC)CCc1cc2c(cc1-3)OCO2
[2]
  Potency: 31.6 µM (active)
[3]
  Potency: 39.8 µM (active)
[4]
  Potency: inactive
[1]; at 25.7 µM (top of the series)
  activity change, negative = inhibition: -1.57% (inactive)
[1]; [18]
  max response: -13.6%
[1]; [19]
  max response: -12.8%

## O=c1oc2c(O)c(O)cc3c(=O)oc4c(O)c(O)cc1c4c23
[1]; at 57.5 µM (top of the series)
  activity change, negative = inhibition: 8.32% (inactive)
[1]; [18]
  max response: 18.5%
[1]; [19]
  max response: 32.6%

## COc1cc(NS(=O)(=O)c2ccc(N)cc2)nc(OC)n1
[1]; at 25.7 µM (top of the series)
  activity change, negative = inhibition: -1.42% (inactive)
[1]; at 57.5 µM (top of the series)
  activity change, negative = inhibition: 14.8% (inactive)
[1]; [18]
  max response: -11.2% and 9.08%
[1]; [19]
  max response: -12.8% and 25.1%

## Cc1ccnc2c1NC(=O)c1cccnc1N2C1CC1
[5]
  Potency: inactive
[6]
  Potency: inactive
[7]
  Potency: inactive
[8]
  Potency: inactive
[9]
  Potency: inactive
[2]
  Potency: inactive
[3]
  Potency: inactive
[10]
  Potency: inactive
[4]
  Potency: inactive

## Cc1noc(NS(=O)(=O)c2ccc(N)cc2)c1C
[5]
  Potency: inactive
[6]
  Potency: inactive
[7]
  Potency: inactive
[8]
  Potency: inactive
[9]
  Potency: inactive
[2]
  Potency: inactive
[3]
  Potency: inactive
[10]
  Potency: inactive
[4]
  Potency: inactive

## CC(C)(C)NC(=O)[C@H]1CC[C@H]2[C@@H]3CC[C@H]4NC(=O)C=C[C@]4(C)[C@H]3CC[C@]12C
[11]
  outcome: inactive
[12]
  outcome: inactive
[1]; at 57.5 µM (top of the series)
  activity change, negative = inhibition: -0.33% (inactive)
[1]; [18]
  max response: -43.7%
[1]; [19]
  max response: -42.5%
[13]
  outcome: inactive
[14]
  outcome: inactive
[15]
  outcome: inactive
[16]
  Potency: 10 µM (active)

## O=C(N[C@H](CO)[C@H](O)c1ccc([N+](=O)[O-])cc1)C(Cl)Cl
[5]
  Potency: inactive
[6]
  Potency: inactive
[7]
  Potency: inactive
[8]
  Potency: inactive
[9]
  Potency: inactive
[2]
  Potency: inactive
[3]
  Potency: inactive
[10]
  Potency: inactive
[4]
  Potency: inactive
[1]; at 57.5 µM (top of the series)
  activity change, negative = inhibition: 4.84% (inactive)
[1]; [18]
  max response: -11.7%
[1]; [19]
  max response: -6.22%

## CCCCCCNC(=O)n1cc(F)c(=O)[nH]c1=O
[1]; at 57.5 µM (top of the series)
  activity change, negative = inhibition: 8.3% (inactive)
[1]; [18]
  max response: 11.2%
[1]; [19]
  max response: 19.7%

## CCc1cc(C(N)=S)ccn1
[5]
  Potency: inactive
[6]
  Potency: inactive
[7]
  Potency: inactive
[8]
  Potency: inactive
[9]
  Potency: inactive
[2]
  Potency: inactive
[3]
  Potency: inactive
[10]
  Potency: inactive
[4]
  Potency: inactive
[1]; at 25.7 µM (top of the series)
  activity change, negative = inhibition: -2.71% (inactive)
[1]; at 57.5 µM (top of the series)
  activity change, negative = inhibition: 6.15% (inactive)
[1]; [18]
  max response: -9.37% and 8.92%
[1]; [19]
  max response: -12.5% and 21.6%

## Nc1nc(N)c2nc(CNc3ccc(C(=O)NC(CCC(=O)O)C(=O)O)cc3)cnc2n1 (centres undefined)
[1]; at 57.5 µM (top of the series)
  activity change, negative = inhibition: 6.58% (inactive) and 1.3% (inactive)
[1]; [18]
  max response: 6.78% and -3.02%
[1]; [19]
  max response: 18.5% and 0.109%
[14]
  outcome: inactive
[16]
  Potency: inactive
[17]
  Potency: inactive

## Cc1cccc(Nc2ccncc2S(=O)(=O)NC(=O)NC(C)C)c1
[1]; at 25.7 µM (top of the series)
  activity change, negative = inhibition: -1.07% (inactive)
[1]; at 57.5 µM (top of the series)
  activity change, negative = inhibition: 6.92% (inactive)
[1]; [18]
  max response: -3.68% and 16.7%
[1]; [19]
  max response: -4.97% and 28.2%

## N=C(N)c1ccc(OCCCCCOc2ccc(C(=N)N)cc2)cc1
[5]
  Potency: 39.8 µM (active)
[2]
  Potency: 39.8 µM (active)
[4]
  Potency: 50.1 µM (active)
[1]; at 25.7 µM (top of the series)
  activity change, negative = inhibition: -3.38% (inactive)
[1]; at 57.5 µM (top of the series)
  activity change, negative = inhibition: 3.95% (inactive)
[1]; [18]
  max response: 3.1% and 6.27%
[1]; [19]
  max response: -0.0009% and 12.3%

## CC[C@H](NC(C)C)[C@H](O)c1ccc(O)c2[nH]c(=O)ccc12
[1]; at 57.5 µM (top of the series)
  activity change, negative = inhibition: -1.12% (inactive)
[1]; [18]
  max response: -20.9%
[1]; [19]
  max response: -21.9%

## CC1=NN(c2ccccc2)C(=O)C1
[5]
  Potency: inactive
[6]
  Potency: inactive
[7]
  Potency: inactive
[8]
  Potency: inactive
[9]
  Potency: inactive
[2]
  Potency: inactive
[3]
  Potency: inactive
[10]
  Potency: inactive
[4]
  Potency: inactive
[1]; at 57.5 µM (top of the series)
  activity change, negative = inhibition: 5.32% (inactive)
[1]; [18]
  max response: 16.1%
[1]; [19]
  max response: 20.6%
